# FECH block – human FECH heme synthesis enzyme inhibition; P22830; purified FECH, Ni-mesoporphyrin absorbance 550 nm; calls only at 10 µM (by protocol); 20,000 tested, 3.3% active; AID 1671448;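 active = enzyme reaction rate more than 3 SD below the solvent-only control wells on the same plate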;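 note: lower slope than DMSO wells means FECH inhibition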
# Target sequence (P22830 whole entry, looked up): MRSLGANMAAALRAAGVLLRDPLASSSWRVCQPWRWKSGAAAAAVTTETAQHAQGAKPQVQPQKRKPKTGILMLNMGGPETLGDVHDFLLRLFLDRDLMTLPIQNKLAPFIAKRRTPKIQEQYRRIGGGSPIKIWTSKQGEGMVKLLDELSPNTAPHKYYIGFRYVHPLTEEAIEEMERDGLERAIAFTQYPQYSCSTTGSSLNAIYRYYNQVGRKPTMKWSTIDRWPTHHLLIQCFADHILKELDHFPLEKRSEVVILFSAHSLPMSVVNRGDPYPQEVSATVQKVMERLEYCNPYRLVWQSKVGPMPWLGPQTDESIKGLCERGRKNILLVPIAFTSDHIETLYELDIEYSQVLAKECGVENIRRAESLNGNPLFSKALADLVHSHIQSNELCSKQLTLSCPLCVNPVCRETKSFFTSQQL
# Calls only; 0 = inactive; + = active, no number. Shown is part of a subset that was picked to be rich in hits.
SMILES,FECH block
Cc1cccc(NCc2nc3nc4c(c(=O)n3[nH]2)CCC4)c1C,+
CCCS(=O)(=O)N1CCN(Cc2nc3cccnc3n2-c2ccc(CC)cc2)CC1,0
CC(C)n1cnc2nc(CSc3ccccc3NC(=O)Cc3ccccc3)cc(=O)n21,0
Clc1cccc(Nc2nc(NCCC3=CCCCC3)nc3c2cnn3-c2ccccc2)c1,0
CCc1ccc(CNC(=O)COc2nc(C)nc3onc(-c4ccc(C)c(C)c4)c23)cc1,0
Cc1cccc(-n2cc(CN(C)C(=O)c3ccnn3C)cn2)c1,0
Cc1ccccc1-c1nc2nc(CNc3cccc(C)c3C)cc(=O)n2[nH]1,0
O=S(=O)(c1cccc2nsnc12)N1CCC(n2c(Cc3ccccc3)nc3cccnc32)CC1,0
CCc1ccc(S(=O)(=O)NCCn2c(-c3ccc(C)cc3)nc3cccnc32)cc1,0
Cc1cc(C)cc(S(=O)(=O)NCc2nc3cccnc3n2Cc2ccccc2)c1,0
c1ccc(-c2ncn(CCc3cnc[nH]3)c2-c2cccn2-c2ccccn2)cc1,0
COc1ccc(OCC(=O)Nc2cccc(OCc3cc(=O)n4ccc(C)cc4n3)c2)cc1,0
O=C(c1csc(S(=O)(=O)Nc2ccccc2F)c1)N1CCCCC1,0
COc1ccc(C)cc1NC(=O)CN1c2ccc(Br)cc2-c2ccccc2S1(=O)=O,+
COc1ccc(Nc2cc(C)nc(Nc3ccc(NC(=O)c4ccccc4OC)cc3)n2)cc1,+
O=C(NCc1n[nH]c(=O)c2ccccc12)C(=O)N1CCCCCC1,0
CN(CCNC(=O)C1CCCN1c1nnc(N2CCCC2=O)s1)C1CCCCC1 (stereo not given),0
CC(=O)NCCn1ccnc1-c1ccc2nsnc2c1,0
CN1C(=O)C2(CCN(C(=O)COCC3CCCCO3)CC2)c2ccccc21 (stereo not given),+
CCCc1c(C)nc2ncnn2c1Sc1ccc(NC(C)=O)cc1,0
O=c1cc(CNc2ccc(Br)cc2)nc2nc(NCc3ccc(F)cc3)[nH]n12,0
C=CCNC(=O)CCc1nc(-c2cc3ccc(C)cc3[nH]c2=O)no1,0
CCc1ccc2c(c1)-c1ccccc1S(=O)(=O)N2CC(=O)NCCc1ccc(OC)c(OC)c1,0
CCCC(C)c1nnc(NC(=O)Cc2cn3ccsc3n2)s1 (stereo not given),0
NS(=O)(=O)c1ccc(CCNC(=O)CCn2cnc3c([nH]c4ccccc43)c2=O)cc1,+
SMILES,FECH block
Cc1ccn2c(=O)cc(COc3cccc(NC(=O)COc4ccccc4)c3)nc2c1,0
Cc1ccc(NC(=O)CN2CCCN(Cc3cccc(Cl)c3)S2(=O)=O)c(Cl)c1,+
CN1CCN(C(=O)CN2c3ccc(Br)cc3-c3ccccc3S2(=O)=O)CC1,+
O=C(Nc1nc2n(n1)C(c1ccccc1Cl)C=C(c1ccccc1)N2)c1ccc(F)cc1 (stereo not given),0
CC1CCCCN1Cc1cc(=O)n2[nH]c(-c3ccc(C(C)(C)C)cc3)nc2n1 (stereo not given),0
CCn1c(=O)n(Cc2nc(-c3ccccc3OC)oc2C)c(=O)c2cnc(-c3ccc(OC)cc3)nc21,0
Cc1cccc(N(Cc2nc3nc(C)cc(C)n3n2)C(=O)Cc2ccccc2)c1,0
CCCc1c(C)nc2ncnn2c1Sc1ccc(NC(=O)c2ccc(F)cc2)cc1,0
COc1cc2c(cc1-c1nccn1-c1ccc3nc(CO)[nH]c3c1)CCC2,0
CCOc1ccc2[nH]c(=O)c(CN3CCNC(CC)C3)cc2c1 (stereo not given),0
CCOc1ccc(-c2cc(C(=O)NCc3ccc(S(N)(=O)=O)cc3)no2)cc1,+
CCc1c(C)nc2ncnn2c1Sc1ccccc1NC(=O)c1ccccc1Br,0
Cc1cccc(CN2CCCN(CC(=O)Nc3cc(C)cc(C)c3)S2(=O)=O)c1,+
COc1cccc(-c2cc(=O)[nH]c(SCc3nc(-c4ccccc4OC)oc3C)n2)c1,0
OCC1(CCOc2ccccc2)CCCN(c2nccc3occc23)C1 (stereo not given),0
CCOCCCNC(=O)C(=O)NCc1n[nH]c(=O)c2ccccc12,0
Cc1ccc(C2=CC(c3ccc(C)cc3)n3nc(NS(=O)(=O)c4ccc(C)cc4)nc3N2)cc1 (stereo not given),+
COc1ccc(NC(=O)CN2CCN(Cc3ccccc3Cl)S2(=O)=O)c(OC)c1,0
CCCc1nc2nc(CC)[nH]n2c(=O)c1N,0
COc1ccc(C(=O)Oc2ccc(Nc3cc(C)nc4nc(-c5cccnc5)nn34)cc2)cc1OC,0
Cc1cc(C)c(CN2CCC3(CCNC(=O)CC3)CC2)c(C)c1,+
CCOc1ccc(C(=O)Nc2ccc(Nc3nc(C)cc(Nc4ccccc4)n3)cc2)cc1,0
Cc1ccc(-n2ncc3c(-n4nc(C)cc4NC(=O)COc4ccccc4F)ncnc32)c(C)c1,0
COc1ccc(CC(=O)NCCn2c(C(F)(F)F)nc3cccnc32)c(Cl)c1,0
O=C(NCc1cc(=O)[nH]cn1)c1cccc2ccnn12,0
CCc1c(C)nc2ncnn2c1Sc1ccc(NC(=O)c2ccccc2Br)cc1,0
CCN(C(=O)c1coc(COc2ccc(OC)cc2)n1)[C@H]1COC[C@@H]1O,0
CCCCN(c1nc2nc(C)cc(C)n2n1)S(=O)(=O)c1ccccc1,0
Cc1cccc(C)c1NCc1nc2nc3c(c(=O)n2[nH]1)CCC3,+
